Experimental findings from PMC5700166 are described below.

The target of this assay is T1, GST-Ap-NF-kB RHD (Exaiptasia pallida (Aiptasia), UniProt A0A913YAJ5 2-422).
T1 sequence: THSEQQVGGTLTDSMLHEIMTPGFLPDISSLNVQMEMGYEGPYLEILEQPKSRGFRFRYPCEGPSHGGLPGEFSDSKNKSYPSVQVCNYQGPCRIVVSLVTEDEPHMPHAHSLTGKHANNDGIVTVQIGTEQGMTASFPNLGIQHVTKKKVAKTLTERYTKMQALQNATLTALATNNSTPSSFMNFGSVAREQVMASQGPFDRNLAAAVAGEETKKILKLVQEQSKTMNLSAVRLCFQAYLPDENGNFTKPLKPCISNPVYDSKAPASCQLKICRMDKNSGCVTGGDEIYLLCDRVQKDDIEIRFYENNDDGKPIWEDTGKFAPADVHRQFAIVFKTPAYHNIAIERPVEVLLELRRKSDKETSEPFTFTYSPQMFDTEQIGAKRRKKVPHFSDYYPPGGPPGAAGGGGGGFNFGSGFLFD
As to the kind of experiment: protein-binding microarray (PBM); PBM: ~300 nM protein, 6 mM HEPES pH 7.8, 80 mM KCl, 0.5 mM EDTA, 0.5 mM EGTA, 6% glycerol, 35 ng/ul poly-dIdC, 1% milk, 1 h, room temperature; Ap Aiptasia and Nv Nematostella (sea anemones) / Co Capsaspora / Aq Amphimedon (sponge) / Dm Drosophila / Hu human; RHD is the Rel homology domain; high values mean tight binding. Particulars: dsDNA, one strand shown.
Sequence “CCGATTAACATCAGGGGAACGCATGATGTTAATCGGGTCTTGATTCGCTTGACGCTGCTG” yielded a binding signal of 5.31 z-score.
The figure for “CCGATTAACATCAGGGGGCTATATGATGTTAATCGGGTCTTGATTCGCTTGACGCTGCTG” is 3.62 z-score.
“CCGATTAACATCAAATTTCCCAGTGATGTTAATCGGGTCTTGATTCGCTTGACGCTGCTG” yielded a binding signal of 2.47 z-score.
Turning to “CCGATTAACATCAAAAAATCCCATGATGTTAATCGGGTCTTGATTCGCTTGACGCTGCTG”, the binding signal turned out to be 4.84 z-score.
Regarding “CCGATTAACATCAAAAATCCCAATGATGTTAATCGGGTCTTGATTCGCTTGACGCTGCTG”, the binding signal was found to be 2.79 z-score.
“CCGATTAACATCAAAAAAACCCCTGATGTTAATCGGGTCTTGATTCGCTTGACGCTGCTG”: the binding signal amounted to 9.17 z-score.
In turn, “CCGATTAACATCAGGGAATTTACTGATGTTAATCGGGTCTTGATTCGCTTGACGCTGCTG” returned a binding signal of 4.29 z-score.
As for “CCGATTAACATCAAGGGGGTACTTGATGTTAATCGGGTCTTGATTCGCTTGACGCTGCTG”, the binding signal came out at 4.81 z-score.
The figure for “CCGATTAACATCAGGGGAGGGAATGATGTTAATCGGGTCTTGATTCGCTTGACGCTGCTG” is 3.95 z-score; for “CCGATTAACATCAGGGGATACACTGATGTTAATCGGGTCTTGATTCGCTTGACGCTGCTG” it is 4.44 z-score.
The figure for “CCGATTAACATCAAGGGGGGGTGTGATGTTAATCGGGTCTTGATTCGCTTGACGCTGCTG” is 4.34 z-score; for “CCGATTAACATCAGGTTTCCCCATGATGTTAATCGGGTCTTGATTCGCTTGACGCTGCTG” it is 6.59 z-score.
The figure for “CCGATTAACATCAAAAATACCCCTGATGTTAATCGGGTCTTGATTCGCTTGACGCTGCTG” is 7.44 z-score; for “CCGATTAACATCAGGGGGGACGATGATGTTAATCGGGTCTTGATTCGCTTGACGCTGCTG” it is 5.01 z-score; for “CCGATTAACATCAGGGGAACCACTGATGTTAATCGGGTCTTGATTCGCTTGACGCTGCTG” it is 7.59 z-score.
In turn, “CCGATTAACATCAAAAAACCCCTTGATGTTAATCGGGTCTTGATTCGCTTGACGCTGCTG” came in with a binding signal of 8.1 z-score.
For “CCGATTAACATCAGGGTATTTTATGATGTTAATCGGGTCTTGATTCGCTTGACGCTGCTG” the value was 5.82 z-score; for “CCGATTAACATCAAGAACTTCCCTGATGTTAATCGGGTCTTGATTCGCTTGACGCTGCTG”, 3.37 z-score; for “CCGATTAACATCACGGGGAATTCTGATGTTAATCGGGTCTTGATTCGCTTGACGCTGCTG”, 9.62 z-score.
For “CCGATTAACATCAGGGGATTTAATGATGTTAATCGGGTCTTGATTCGCTTGACGCTGCTG” the value was 7.05 z-score.
The figure for “CCGATTAACATCAGGGGAATTAATGATGTTAATCGGGTCTTGATTCGCTTGACGCTGCTG” is 6.97 z-score.
“CCGATTAACATCAAATGTCCCCCTGATGTTAATCGGGTCTTGATTCGCTTGACGCTGCTG” displayed a binding signal of 6.37 z-score.
The figure for “CCGATTAACATCAGGAATTCCCCTGATGTTAATCGGGTCTTGATTCGCTTGACGCTGCTG” is 11.7 z-score; for “CCGATTAACATCAAAAACTCCCCTGATGTTAATCGGGTCTTGATTCGCTTGACGCTGCTG” it is 9.29 z-score; for “CCGATTAACATCACACATCCCCCTGATGTTAATCGGGTCTTGATTCGCTTGACGCTGCTG” it is 4.83 z-score.
For “CCGATTAACATCAAGACTTCCCCTGATGTTAATCGGGTCTTGATTCGCTTGACGCTGCTG” the value was 6.45 z-score; for “CCGATTAACATCAGGGGGGTGAATGATGTTAATCGGGTCTTGATTCGCTTGACGCTGCTG”, 3.76 z-score.
The figure for “CCGATTAACATCAGGGGGGTAAATGATGTTAATCGGGTCTTGATTCGCTTGACGCTGCTG” is 4.89 z-score; for “CCGATTAACATCATAAATTCCCATGATGTTAATCGGGTCTTGATTCGCTTGACGCTGCTG” it is 2.62 z-score; for “CCGATTAACATCAAATCCCCCCGTGATGTTAATCGGGTCTTGATTCGCTTGACGCTGCTG” it is 8.26 z-score.
As for “CCGATTAACATCAAATTCCCATGTGATGTTAATCGGGTCTTGATTCGCTTGACGCTGCTG”, the binding signal came to 2.41 z-score.
For “CCGATTAACATCAGGGGGCGGGATGATGTTAATCGGGTCTTGATTCGCTTGACGCTGCTG” the value was 3.64 z-score; for “CCGATTAACATCAGGAAATTCCCTGATGTTAATCGGGTCTTGATTCGCTTGACGCTGCTG”, 6.31 z-score; for “CCGATTAACATCAGGGGGTGGTATGATGTTAATCGGGTCTTGATTCGCTTGACGCTGCTG”, 3.21 z-score.
The figure for “CCGATTAACATCAAAAATTACCCTGATGTTAATCGGGTCTTGATTCGCTTGACGCTGCTG” is 4.2 z-score; for “CCGATTAACATCACGGGGGATTCTGATGTTAATCGGGTCTTGATTCGCTTGACGCTGCTG” it is 8.95 z-score.
“CCGATTAACATCAAAGGACCCCCTGATGTTAATCGGGTCTTGATTCGCTTGACGCTGCTG” had a binding signal of 4.81 z-score.
As to “CCGATTAACATCACAGTCCCCCCTGATGTTAATCGGGTCTTGATTCGCTTGACGCTGCTG”, the binding signal was determined as 5.98 z-score.
For the sequence “CCGATTAACATCAAAAAGCCCCCTGATGTTAATCGGGTCTTGATTCGCTTGACGCTGCTG”, the binding signal is 7.94 z-score.
The figure for “CCGATTAACATCAGAAATATCCCTGATGTTAATCGGGTCTTGATTCGCTTGACGCTGCTG” is 2.4 z-score.
